The assay can be described thus: anaerobic choline-dependent bacterial growth inhibition – minimal medium, absorbance (AID 1963822). The conditions noted are these: Gram-negative bacterium anaerobic choline minimal medium.
[1] abbreviates: measured here: choline growth z-score, timepoint 1, stronger effect = lower value.

The structures appear in SMILES notation. Among all 55,000 compounds or so, about 90 (0.2%) were called active. How the calls were made is not given here. The list comes from a sample in which actives are over-represented; it also holds similar structures and randomly drawn compounds.

The values below come from PubChem BioAssay AID1963822 (ICCB-Longwood Screening Facility, Harvard Medical School, 2024).

For the compound `CCn1nc(C)c(CCN(C)C(=O)NCC2CCCO2)c1C` (stereo unspecified), the z-score runs as follows: (stronger effect = lower value) -1.05 (inactive); under setting [1], -1.68.
As to `Brc1ccc(-c2nn[nH]n2)cc1`, the z-score was -1.32 (inactive) (stronger effect = lower value) and -1.04 under setting [1].
The like results for `O=C(Nc1ccc(F)cc1)c1ccccn1` were, in that order, -3.6 (inactive) and -3.98.
The like results for `COc1ccc(NC(=O)CSc2nc3ccccc3n2Cc2ncc(C)c(OC)c2C)cc1` were, in that order, 0.8 (inactive) and 0.74.
Taken in the same sequence, the figures for `COc1ccc(NC(=O)N2CCN(C)c3ncccc32)cc1` were -0.52 (inactive) and -1.12.
Take `Cn1c(=O)n(-c2ccc(F)cc2)c2nc(-c3cccc(F)c3)nc(C(N)=O)c21`: the z-score was -0.47 (inactive) (stronger effect = lower value) and 0.68 under setting [1].
Turning to `CCOc1ccc(S(=O)(=O)NC(C)C)cc1-c1nc(C)no1`, the z-score was 0.37 (inactive) (stronger effect = lower value) and -1.19 under setting [1].
`COc1cc(C2Nc3c(C)cc(C)cc3[C@H]3OCC[C@@H]23)cc(Br)c1OC` (stereo partly specified): the z-score by setting is: (stronger effect = lower value) 0.49 (inactive); under setting [1], 0.1.
In the case of `O=C(Cc1csc(NC(=O)Nc2ccc(Cl)cc2)n1)Nc1cccc(Cl)c1`, the z-score (stronger effect = lower value) was -2.04 (active) and the z-score under setting [1] is -1.2.
The like results for `CC1CCN(CCCNC(=O)Cc2ccc(NC(=O)N3CCSc4ncccc43)cc2)CC1` were, in that order, 1.04 (inactive) and 0.79.
The like results for `C=CCn1c(=O)c(=O)n(Cc2ccc(C(=O)N3CCC(N4CCCCC4)CC3)cc2)c2ccccc21` were, in that order, 0.52 (inactive) and 0.14.
Taken in the same sequence, the figures for `COc1ccc(-c2nc(SCC(=O)Oc3ccc(C)cc3C)n3[nH]c(=O)cc3n2)cc1` were -0.54 (inactive) and -0.44.
Turning to `O=C1CN(Cc2ccccc2Cl)S(=O)(=O)c2ccccc2N1Cc1cccc(F)c1`, the z-score reads like this: (stronger effect = lower value) 0.04 (inactive); under setting [1], 0.04.
With `O=C(NCCC1=CCCCC1)C1CCN(c2cc(-c3cccc(F)c3)ncn2)CC1`, the z-score was 1.01 (inactive) (stronger effect = lower value) and 0.77 under setting [1].
With `Cc1nc(-c2ccc(C)c(S(=O)(=O)N3CCC(C(=O)N4CCN(c5ccc(F)cc5)CC4)CC3)c2)no1`, the z-score by setting is: (stronger effect = lower value) 0.78 (inactive); under setting [1], 0.51.
Taken in the same sequence, the figures for `CN1CCN(CCNC(=O)c2cnc3sc4c(n3c2=O)CCC4)CC1` were -0.87 (inactive) and -0.3.
`O=C(CSCc1nc2cccnc2n1C1CCCCC1)NCc1cccc(F)c1`: the z-score runs as follows: (stronger effect = lower value) 0.62 (inactive); under setting [1], 1.42.
`CC(=O)N1CCCN(S(C)(=O)=O)CC1`: the z-score by setting is: (stronger effect = lower value) 0.45 (inactive); under setting [1], 1.28.
Taken in the same sequence, the figures for `O=C(NCc1ccc2c(c1)OCO2)c1ccc(-c2noc(C3CC3)n2)cc1` were 0.36 (inactive) and 0.22.
As to `COc1ccc(-c2noc(-c3ccc[nH]c3=O)n2)cc1OC`, the z-score runs as follows: (stronger effect = lower value) 1.32 (inactive); under setting [1], 1.18.
The like results for `O=C1Nc2ccccc2Oc2cc(Cl)c(S(=O)(=O)N3CCCC3)cc21` were, in that order, 1.05 (inactive) and -0.01.
Taken in the same sequence, the figures for `Cc1cc(C)n(CCc2nc(-c3ccc(Cl)cc3)no2)n1` were -0.52 (inactive) and -1.19.
Regarding `O=S(=O)(Nc1ccc(F)cc1)c1cc(-c2noc(C3CC3)n2)cs1`, the z-score by setting is: (stronger effect = lower value) 0.08 (inactive); under setting [1], -0.4.
